The campaign covered roughly 5,500 compounds. About 2,000 (36%) were called active. Roughly 18% stayed inconclusive and do not appear here. No stated cut-off is given here; in the data, active means normalized growth mostly below about 0.91 (no sharp cut-off); inconclusive means no clear call, values can overlap the other calls; inactive means mostly above about 0.92. This is one part of the list.
Assay: chemical genetic growth profiling, strain panel (AID 1159580);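 further: tested at 20 µM; growth read once vehicle control cultures reached saturation at 30 °C; 1 = growth at the plate median or of vehicle wells; lower values mean less growth of the strain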
Settings: S. cerevisiae deletion strains, growth OD
[1] = locus YDL101C, strain DUN1, hits give low values
[2] = locus YHR030C, strain SLT2, hits give low values

Measured: normalized growth

COc1nc(N)nc(SC)n1
inactive: locus YAL013W, strain DEP1, hits give low values 0.995 | locus YBR229C, strain ROT2, hits give low values 1 | locus YCL061C, strain MRC1, hits give low values 0.988 | [1] 1 | locus YDR150W, strain NUM1, hits give low values 1 | locus YEL061C, strain CIN8, hits give low values 0.989 | locus YGR078C, strain PAC10, hits give low values 1.02 | locus YGR229C, strain SMI1, hits give low values 0.985 | [2] 1.05 | locus YHR087W, strain rtc3, hits give low values 0.992 | locus YJR043C, strain POL32, hits give low values 0.987 | locus YJR075W, strain HOC1, hits give low values 0.987 | locus YKL190W, strain CNB1, hits give low values 0.974 | locus YLR039C, strain RIC1, hits give low values 0.97 | locus YLR058C, strain SHM2 (second series), hits give low values 0.989 | locus YLR085C, strain ARP6, hits give low values 0.984 | locus YLR262C, strain YPT6, hits give low values 0.974 | locus YML094W, strain GIM5, hits give low values 1.12 | locus YMR219W, strain ESC1, hits give low values 0.993 | locus YMR263W, strain SAP30, hits give low values 0.984 | locus YNL128W, strain TEP1, hits give low values 0.979 | locus YNL153C, strain GIM3, hits give low values 1 | locus YNL298W, strain CLA4 (second series), hits give low values 0.98 | locus YNL322C, strain KRE1, hits give low values 1 | locus YNR030W, strain Alg12, hits give low values 1.02 | locus YOL006C, strain TOP1, hits give low values 0.978 | locus YPL055C, strain LGE1, hits give low values 1.01 | locus YPL241C, strain CIN2, hits give low values 1.14 | locus YPR135W, strain CTF4, hits give low values 1.03

COc1cc(C(=O)Oc2c(Cl)cc(Cl)cc2C=Nc2cccc([N+](=O)[O-])c2)cc(OC)c1OC
inactive: locus YAR019C, strain CDC15, hits give low values 0.959 | locus YBL105C, strain PKC1, hits give low values 0.971 | locus YBR135W, strain CKS1, hits give low values 0.973 | locus YBR136W, strain MEC1, hits give low values 0.977 | locus YBR160W, strain CDC28, hits give low values 0.98 | locus YDL017W, strain CDC7, hits give low values 0.982 | locus YDL028C, strain MPS1, hits give low values 0.962 | [1] 0.985 | locus YDL108W, strain KIN28, hits give low values 0.971 | locus YDL132W, strain cdc53, hits give low values 0.962 | locus YDR052C, strain DBF4, hits give low values 0.987 | locus YDR054C, strain cdc34, hits give low values 0.956 | locus YDR226W, strain ADK1, hits give low values 0.964 | locus YFL009W, strain cdc4, hits give low values 0.958 | locus YFL029C, strain CAK1, hits give low values 0.98 | locus YFR003C, strain YPI1, hits give low values 0.976 | locus YFR028C, strain CDC14, hits give low values 0.965 | locus YIL147C, strain SLN1, hits give low values 0.973 | locus YJL128C, strain PBS2, hits give low values 0.921 | locus YJR016C, strain ILV3, hits give low values 0.988 | locus YJR066W, strain TOR1 (second series), hits give low values 0.801 | locus YKL193C, strain SDS22, hits give low values 0.979 | locus YKL203C, strain TOR2, hits give low values 0.738 | locus YMR001C, strain CDC5, hits give low values 0.981 | locus YMR277W, strain FCP1, hits give low values 0.972 | locus YNL006W, strain LST8, hits give low values 0.995 | locus YNL161W, strain CBK1, hits give low values 0.982 | locus YNL207W, strain RIO2, hits give low values 0.966 | locus YNL222W, strain SSU72, hits give low values 0.98 | locus YOL078W, strain AVO1, hits give low values 0.978 | locus YOR329C, strain SCD5, hits give low values 0.985 | locus YPL209C, strain IPL1, hits give low values 0.978 | locus YPR025C, strain CCL1, hits give low values 0.973 | locus YPR106W, strain ISR1, hits give low values 0.959 | locus YPR111W, strain DBF20, hits give low values 0.928 | strain NNK1, hits give low values 0.963 | strain TSCII, hits give low values 0.982
active: locus YDL214C, strain PRR2, hits give low values 0.607 | locus YDR477W, strain SNF1, hits give low values 0.626 | locus YER123W, strain YCK3, hits give low values 0.415 | locus YER133W, strain GLC7, hits give low values 0.59 | locus YFR019W, strain FAB1, hits give low values 0.706 | locus YGR040W, strain KSS1, hits give low values 0.648 | locus YGR052W, strain FMP48, hits give low values 0.561 | locus YGR092W, strain DBF2, hits give low values 0.336 | [2] 0.387 | locus YHR079C, strain IRE1, hits give low values 0.438 | locus YHR082C, strain KSP1, hits give low values 0.569 | locus YHR205W, strain SCH9, hits give low values 0.473 | locus YJL095W, strain BCK1, hits give low values 0.473 | locus YJL157C, strain FAR1, hits give low values 0.629 | locus YJR066W, strain TOR1, hits give low values 0.427 | locus YKL048C, strain ELM1, hits give low values 0.776 | locus YKL067W, strain YNK1, hits give low values 0.613 | locus YKL101W, strain HSL1, hits give low values 0.678 | locus YLR113W, strain HOG1, hits give low values 0.577 | locus YLR133W, strain CKI1, hits give low values 0.621 | locus YLR403W, strain SFP1, hits give low values 0.51 | locus YML070W, strain DAK1, hits give low values 0.642 | locus YMR205C, strain PFK2 (second series), hits give low values 0.646 | locus YNL020C, strain ARK1, hits give low values 0.597 | locus YNL183C, strain NPR1, hits give low values 0.54 | locus YNL307C, strain MCK1 (second series), hits give low values 0.566 | locus YOL136C, strain PFK27, hits give low values 0.597 | locus YOR061W, strain CKA2, hits give low values 0.576 | locus YOR119C, strain RIO1, hits give low values 0.642 | locus YOR231W, strain MKK1, hits give low values 0.494 | locus YPL031C, strain PHO85, hits give low values 0.6 | locus YPL153C, strain RAD53, hits give low values 0.619 | locus YPL204W, strain HRR25, hits give low values 0.58 | locus YPL256C, strain CLN2, hits give low values 0.481
